KKLEB cytotox = cytotoxicity in KKLEB CF airway cells, primary screen, cytotoxicity control for CF NF-kB inhibitor project, cell-based, uHTS, fluorescence assay plates. KKLEB CF airway cells viability, ATPlite luminescence, overnight; active compounds read low; cells stimulated with P. aeruginosa culture filtrate. activity change (cytotoxicity), % at 5 µM. 360,000 compounds, 0.36% hits. AID 602141, 2011;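 active means corrected activity change at or below -50% at 5 µM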
HIF-2a inh = HIF-2a reporter inhibitors, primary screen, luminescence, 786-0 RCC cells. inhibition, % at 18.8 µM. 360,000 compounds, 0.72% hits. 786-0 RCC cells HIF-2a reporter, luciferase luminescence, overnight. AID 624352, 2012;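 active means inhibition of the luminescence signal of 40% or more relative to plate controls, in a single-dose primary screen at 18.75 µM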
hiPSC survival = enhancers of single-cell hiPSC survival, primary screen, ATPlite luminescence. 360,000 compounds, 0.044% hits. 100% = ROCK inhibitor wells, 0% = DMSO. survival enhancement, % at 20 µM; in the data active means survival enhancement above about 18%;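 further: cells exposed to compounds for 16 hours before the ATP read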
TWEAK Fn14 block = inhibitors of TWEAK-Fn14 signaling, primary screen, luciferase reporter cells, uHTS; TWEAK-stimulated Fn14 reporter cells, luciferase luminescence, 8 h; inhibition, % at 10 µM; 360,000 compounds, 2% hits; in the data active means inhibition above about 50%
LGR2 antag = inhibitors of bursicon-induced LGR2 CRE-luciferase signal, primary screen, cell-based, HEK293, CRE-luciferase reporter, bursicon stimulation; Drosophila bursicon receptor LGR2 (rickets); bursicon-stimulated, 4 h; inhibition, % at 9.99 µM; 380,000 compounds, 0.35% hits; AID 720647, 2013;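 active means drop in luminescence signal, shown as inhibition above about 50% in the replicate tests, limit read from the data, passing the limit was not always enough; inconclusive means probably only some replicates passing the limit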;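 further: agonist challenge used bursicon conditioned medium at about half maximal strength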
CF NFkB block = inhibitors of PAF-induced NF-kB signaling, primary screen, cell-based, GFP fluorescence, uHTS; KKLEB NF-kB-GFP reporter, GFP fluorescence overnight; inhibition, % at 5 µM; 360,000 compounds, 0.86% hits; AID 588850, 2011;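 active means at least 50% inhibition at 5 µM, scaled per plate between neutral and stimulator controls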;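 further: PAF is a Pseudomonas aeruginosa culture filtrate used as stimulus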
Large screens that a line does not name were inactive. Shown are actives, neighbours in structure and some others; about 2.3% of the full set was active somewhere.

COC(=O)[C@H]1[C@H](CO)[C@H]2Cn3c(ccc(C4=CCCC4)c3=O)[C@@H]1N2CC1CCCC1	none (no result: KKLEB cytotox, HIF-2a inh, hiPSC survival, TWEAK Fn14 block, CF NFkB block)
C[C@H]1C/C=C/[C@H]2[C@H](O)[C@H](C)[C@@](C)(O)[C@H]3[C@H](Cc4ccccc4)NC(=O)[C@]32[C@H](O)/C=C/[C@](C)(O)C1	none (no result: LGR2 antag)
COc1cc2c(c(OC)c1OC)-c1ccc(O)c(=O)cc1C(NC(C)=O)CC2 (configuration not stated)	CF NFkB block 54
CC=Cc1ccc2n(c1=O)C[C@@H]1[C@@H](CO)[C@H](C(=O)OC)[C@H]2N1S(=O)(=O)c1cccc(C)c1 (mixture of isomers)	none (no result: KKLEB cytotox, HIF-2a inh, hiPSC survival, TWEAK Fn14 block, CF NFkB block)
COCCN1C(=O)/C(=C/c2c(OC)cc(OC)cc2OC)C(=O)N(c2ccccc2)C1=O	TWEAK Fn14 block 69.9
O=C1NC(=O)C(=Cc2cccc(OCCOc3ccccc3)c2)C(=O)N1	none
Cc1cccc(N2C(=O)NC(=O)/C(=C\C=C\c3ccco3)C2=O)c1	CF NFkB block 87.5
O=C1NC(=O)C(=Cc2c(Cl)cccc2Cl)C(=O)N1	CF NFkB block 59
Cc1ccc(N2C(=O)NC(=O)/C(=C\C=C\c3ccco3)C2=O)cc1C	HIF-2a inh 75.5, CF NFkB block 79.7
C=CCN1C(=O)NC(=O)/C(=C/C=C/c2ccccc2)C1=O	none (no result: LGR2 antag)
Cc1nc2c(=O)n(C)c(=O)nc-2n(C)n1	KKLEB cytotox -73.9, HIF-2a inh 81.5, TWEAK Fn14 block 102.3, CF NFkB block 76.6 (no result: LGR2 antag)
CCCN1[C@@H]2Cn3c(ccc(-c4ccc(OC)cc4)c3=O)[C@H]1[C@@H](C(=O)OC)[C@@H]2CO	none (no result: KKLEB cytotox, HIF-2a inh, hiPSC survival, TWEAK Fn14 block, CF NFkB block)
O=C1NC(=O)N(CCc2ccc(F)cc2)C(=O)/C1=C\C=C\c1ccccc1	TWEAK Fn14 block 98, CF NFkB block 89
CN1C(=O)/C(=C/C=C/c2ccco2)C(=O)NC1=S	none
Nc1ccc(C2(c3ccc(N)cc3)c3ccccc3-c3ccccc32)cc1	KKLEB cytotox -56.8, TWEAK Fn14 block 82.5, CF NFkB block 75.0
Cc1cccc(N2C(=O)NC(=O)/C(=C\c3cccn3-c3ccc(Cl)cc3)C2=O)c1	TWEAK Fn14 block 61, LGR2 antag 60
Cc1ccc(N2C(=O)NC(=O)/C(=C\C=C\c3ccco3)C2=O)cc1	HIF-2a inh 42.2, CF NFkB block 52.1
Clc1ccc(COC(Cn2ccnc2)c2ccc(Cl)cc2Cl)cc1 (configuration not stated)	none
COC(=O)C1=C(c2ccc(F)cc2OCc2ccccc2)C[C@@H]2CC[C@H]1N2C(=O)N1CCC(O)(c2ccc(Cl)cc2)CC1	TWEAK Fn14 block 56
COC(=O)[C@H]1[C@H](CO)[C@H]2Cn3c(ccc(C4=CCCC4)c3=O)[C@@H]1N2Cc1ccccn1	none (no result: KKLEB cytotox, HIF-2a inh, hiPSC survival, TWEAK Fn14 block, CF NFkB block)
CC(=O)OC(C)(C)/C=C/C(=O)[C@](C)(O)C1[C@H](O)C[C@@]2(C)C3CC=C4C(C[C@H](O)C(=O)C4(C)C)[C@]3(C)C(=O)C[C@]12C (some centres not stated)	KKLEB cytotox -89.2, HIF-2a inh 72.4, CF NFkB block 83.6 (no result: LGR2 antag)
CC1CC(C)(O)CC(C(O)CC2CC(=O)NC(=O)C2)C1=O (configuration not stated)	HIF-2a inh 55, TWEAK Fn14 block 98, LGR2 antag 102, CF NFkB block 91
N=Cc1c(O)n(-c2ccc(C34CC5CC(CC(C5)C3)C4)cc2)c(=O)[nH]c1=O	TWEAK Fn14 block 67.5
COc1cccc(-n2c(-c3ccoc3)nc3ccccc3c2=O)c1	none (no result: LGR2 antag)
Clc1ccc(C(c2ccc(Cl)cc2)n2cc[n+](CC(OCc3ccc(Cl)cc3Cl)c3ccc(Cl)cc3Cl)c2)cc1 (configuration not stated)	HIF-2a inh 97, TWEAK Fn14 block 77, LGR2 antag 87, CF NFkB block 56
CN(C)c1ccc(/C=C/C=C2/C(=O)NC(=O)N(c3ccccc3)C2=O)cc1	TWEAK Fn14 block 92.2, CF NFkB block 70.5 (no result: LGR2 antag)
COCCCNC(=O)c1c(NC(=O)c2ccco2)n(Cc2ccccc2)c2nc3ccccc3nc12	none (no result: LGR2 antag)
CC1Oc2cc3c(-c4c(O)cc(O)c5c(O)c6c(cc45)OC(C)C(C)C6=O)c(O)cc(O)c3c(O)c2C(=O)C1C (configuration not stated)	KKLEB cytotox -55.9, TWEAK Fn14 block 68.3, CF NFkB block 67.3 (no result: LGR2 antag)
O=C1NC(=O)N(Cc2ccccc2)C(=O)/C1=C\C=C\c1ccco1	KKLEB cytotox -51, HIF-2a inh 46, CF NFkB block 74
Nc1ncnc2c1ncn2[C@@H]1O[C@H](COP(=O)(O)CP(=O)(O)O)[C@@H](O)[C@H]1O	none
Nc1ccc(-c2ccccc2)cc1	none
COc1ccccc1OCC(=O)Nc1ccc(Cl)cc1C(=O)c1ccccc1	TWEAK Fn14 block 107
CCCC#Cc1ccc([C@@H]2[C@H]3CN(C(=O)Cc4ccccn4)CCCCN3[C@H]2CO)cc1	none (no result: KKLEB cytotox, HIF-2a inh, hiPSC survival, TWEAK Fn14 block, CF NFkB block)
O=C(Cc1ccncc1)N1CCCCN2[C@H](CO)[C@@H](c3ccc(C#Cc4ccccc4F)cc3)[C@H]2C1	none (no result: KKLEB cytotox, HIF-2a inh, hiPSC survival, TWEAK Fn14 block, CF NFkB block)
N#Cc1cccc(-c2ccc([C@@H]3[C@@H](CO)N4CCCCN(C(=O)Cc5ccccc5)C[C@H]34)cc2)c1	none (no result: KKLEB cytotox, HIF-2a inh, hiPSC survival, TWEAK Fn14 block, CF NFkB block)
C=C1[C@@H](C)[C@H]2[C@H](Cc3ccccc3)NC(=O)[C@]23OC(=O)/C=C/[C@H](O)CCC[C@@H](C)C/C=C/[C@H]3[C@@H]1O	hiPSC survival 40.1, CF NFkB block 81.1
O=C1NC(=O)N(c2ccccc2)C(=O)/C1=C/C=C/c1ccco1	none
COC(=O)C1=C(C(=O)OC)SC2(S1)C(C(=O)OC)=C(C(=O)OC)Sc1c2ssc1=O	KKLEB cytotox -68.8, HIF-2a inh 87.5, TWEAK Fn14 block 58.5, CF NFkB block 113.1
COc1cc2cc(C(=O)N3CC(COS(C)(=O)=O)c4ccc(O)cc43)[nH]c2c(OC)c1OC (configuration not stated)	KKLEB cytotox -95.9, HIF-2a inh 83.5, TWEAK Fn14 block 108.0, CF NFkB block 88.1 (no result: LGR2 antag)
NC(=O)c1cn(C2OC(CO)C(O)C2O)c2ncnc(N)c12 (configuration not stated)	KKLEB cytotox -83, HIF-2a inh 67, TWEAK Fn14 block 89, LGR2 antag 71, CF NFkB block 89
O=C(Cc1cccnc1)N1CCCCN2[C@H](CO)[C@@H](c3ccc(/C=C/c4ccccc4)cc3)[C@H]2C1	none (no result: KKLEB cytotox, HIF-2a inh, hiPSC survival, TWEAK Fn14 block, CF NFkB block)

From PubChem BioAssay
